Data on 15 molecules can be found in PubChem BioAssay (EPA / NIEHS).

Results filed as inconclusive are left out. Some structures have more than one record in an assay (separate samples or runs), and their calls can disagree. The source made the active and inactive calls. The calls were made as follows, unless noted: active = hit-call score of the fitted dose curve at least 0.9, where 1 is the maximum; inconclusive = response in the unintended direction; inactive = score below 0.9.

For assay [1], the target named is Retinoic acid receptor RXR-alpha (Homo sapiens) (UniProt P19793). The assay can be described thus: OT_NURR1_NURR1RXRa_0480: Odyssey Thera (OT) 8-hour HEK293T Protein Complementation Assay for Nurr1/retinoid X receptor (RXR) (AID 2283385). The gist of the method:
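8 h compound exposure, HEK293T; Nurr1/RXRα fragment complementation; fluorescence intensity; positive fitting direction vs DMSO baseline.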

The target is the same in assay [2]. As to the kind of experiment: OT_NURR1_NURR1RXRa_1440: Odyssey Thera (OT) 24-hour HEK293T Protein Complementation Assay for Nurr1/retinoid X receptor (RXR) (AID 2283386). The gist of the method: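 Interaction of Nurr1 with RXRα brings fused reporter fragments together in human HEK293T cells, restoring a functional reporter. Fluorescence intensity is measured 24 h after chemical treatment, and values are analysed in the positive direction against DMSO.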

In assay [3] the target is Peroxisome proliferator-activated receptor gamma (Homo sapiens) (UniProt P37231). The assay can be described thus: OT_PPARg_PPARgSRC1_0480: Odyssey Thera (OT) 8-hour Protein-Complementation Assay for Peroxisome Proliferator-activated Receptor Gamma / SRC-1 Co-activator (AID 2283387).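 Also: nuclear to cytoplasmic split Venus YFP fluorescence ratio reporting PPARg SRC-1 interaction.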 Summed up:
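Read-out: 488 nm N/C fluorescence ratio from complemented Venus YFP fragments, ≥350 cells per image, gain-of-signal fitted against DMSO baseline. Fusions of PPARg/SRC-1 with IFP1/IFP2 expressed transiently in HEK293T; compounds applied 8 h.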

Assay [4] shares this target. The assay can be described thus: OT_PPARg_PPARgSRC1_1440: Odyssey Thera (OT) 24-hour Protein-Complementation Assay for Peroxisome Proliferator-activated Receptor Gamma/ SRC-1 Co-activator (AID 2283388).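 Also: nuclear to cytoplasmic ratio of reconstituted Venus YFP fluorescence in fixed imaged cells.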 The gist of the method:
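Readout: nuclear-to-cytoplasmic 488 nm fluorescence ratio, ≥350 cells per image, 8 images per well, after 24 h compound exposure of HEK293T expressing PPARg/SRC-1 split-YFP fusions. Activity fitted in positive direction against DMSO.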

A short description of assay [5]: CEETOX_H295R_11DCORT: CeeTox H295R High-throughput Steroidogenesis Assay for 11-Deoxycortisol (11DCORT) (AID 2283432; active = hit-call score of the fitted dose curve at least 0.9, where 1 is the maximum; inactive = score below 0.9;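 as to AC50: 11-deoxycortisol secreted into the medium measured by LC-MS/MS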). To be noted: actives raise or lower the signal. Summed up:
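H295R cells; 10 uM forskolin prestim 48 h; compound in 0.1% DMSO 48 h; media extracted with MTBE; 11-deoxycortisol by LC-MS/MS, 7-point standard curve; gain/loss vs DMSO baseline; viability by MTT in same wells.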

Assay [6] in a line: CEETOX_H295R_OHPREG: CeeTox H295R High-throughput Steroidogenesis Assay for OH-Pregnenolone (OHPREG) (AID 2283434; active = hit-call score of the fitted dose curve at least 0.9, where 1 is the maximum; inactive = score below 0.9). Particulars: actives raise or lower the signal. The gist of the method: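 Human adrenal H295R cells were prestimulated 48 h with 10 uM forskolin, then exposed 48 h to chemical in 0.1% DMSO. Medium 17alpha-hydroxypregnenolone was quantified by HPLC-MS/MS after MTBE extraction; bidirectional fitting versus DMSO baseline.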

Assay [7] is described as follows: CEETOX_H295R_OHPROG: CeeTox H295R High-throughput Steroidogenesis Assay for OH-Progesterone (OHPROG) (AID 2283435; active = hit-call score of the fitted dose curve at least 0.9, where 1 is the maximum; inactive = score below 0.9;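 as to AC50: 17alpha-hydroxyprogesterone secreted into medium measured by HPLC-MS/MS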). Particulars: actives raise or lower the signal. Summed up: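 H295R, 10 uM forskolin prestim 48 h; cmpd in 0.1% DMSO 48 h; medium MTBE-extracted, HPLC-MS/MS for OH-progesterone; 7-pt std curve; bidirectional fit vs DMSO; MTT viability, chemicals diluted until viability >/=70%.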

Assay [8] in a line: CEETOX_H295R_CORTIC: CeeTox H295R High-throughput Steroidogenesis Assay for Corticosterone (CORTIC) (AID 2283437; active = hit-call score of the fitted dose curve at least 0.9, where 1 is the maximum; inactive = score below 0.9;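 also: corticosterone secreted into medium quantified by mass spectrometry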). Particulars: actives raise or lower the signal. Summed up:
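H295R cells were prestimulated 48 h with 10 uM forskolin, then exposed 48 h to test chemical in 0.1% DMSO. Medium corticosterone was MTBE-extracted and quantified by HPLC-MS/MS; bidirectional fit versus DMSO baseline.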

Assay [9] has as its target Estrogen receptor beta (Homo sapiens) (UniProt Q92731). As to the kind of experiment: OT_ER_ERbERb_1440: Odyssey Thera (OT) 24-hour HEK293T Protein-Complementation Assay for Estrogen Receptor-beta/-beta Homodimer (AID 2283380).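 Also: fluorescence gain from ER beta LBD homodimer complementation read by laser scanning cytometry; scored as signal increase over DMSO baseline for both agonists and antagonists.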 The gist of the method: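 HEK293T cells stably expressing human ER-beta LBD (aa 310-547) PCA homodimer pair, dosed 24 h; formaldehyde-fixed, Draq5-stained. Readout: increase in nuclear (agonist) or nuclear plus cytoplasmic (antagonist) fluorescence intensity versus DMSO, gain-of-signal fitting.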

Assay [10] deals with Bile acid receptor (Homo sapiens) (UniProt Q96RI1). As to the kind of experiment: OT_FXR_FXRSRC1_0480: Odyssey Thera (OT) 8-hour HEK293T Protein-Complementation Assay for Farnesoid X receptor/SRC-1 Co-activator (AID 2283383). The gist of the method: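 Human kidney HEK293T cells carried FXR/SRC-1 fragment-complementation constructs. Compounds were added and incubated 8 h. Reporter reassembly upon receptor–co-activator interaction was then quantified by fluorescence, with curves fitted in the positive direction relative to DMSO.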
Sequence of Bile acid receptor (Homo sapiens) (Q96RI1 whole entry, looked up, the tested form may be a part): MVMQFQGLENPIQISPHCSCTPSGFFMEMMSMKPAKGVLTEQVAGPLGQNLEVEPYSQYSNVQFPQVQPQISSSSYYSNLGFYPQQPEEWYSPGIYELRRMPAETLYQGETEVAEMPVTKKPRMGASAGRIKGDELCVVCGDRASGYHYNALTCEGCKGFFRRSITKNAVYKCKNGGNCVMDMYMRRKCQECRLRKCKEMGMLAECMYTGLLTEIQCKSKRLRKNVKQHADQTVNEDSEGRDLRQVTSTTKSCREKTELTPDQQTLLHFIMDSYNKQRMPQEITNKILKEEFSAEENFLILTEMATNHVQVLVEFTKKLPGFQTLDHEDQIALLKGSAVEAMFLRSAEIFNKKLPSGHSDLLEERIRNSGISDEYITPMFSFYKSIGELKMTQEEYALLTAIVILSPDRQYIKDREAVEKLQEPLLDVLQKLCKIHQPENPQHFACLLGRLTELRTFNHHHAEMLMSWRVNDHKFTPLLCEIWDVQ

For assay [11] the target is unchanged. As to the kind of experiment: OT_FXR_FXRSRC1_1440: Odyssey Thera (OT) 24-hour HEK293T Protein-Complementation Assay for Farnesoid X receptor/SRC-1 Co-activator (AID 2283384). The gist of the method:
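Compounds are applied to human kidney HEK293T cells expressing bait and prey fused to reporter protein fragments; after 24 h, reconstituted reporter fluorescence is measured. Activity is fitted as signal gain over DMSO.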

Sequence of Peroxisome proliferator-activated receptor gamma (Homo sapiens) (P37231 whole entry, looked up, the tested form may be a part): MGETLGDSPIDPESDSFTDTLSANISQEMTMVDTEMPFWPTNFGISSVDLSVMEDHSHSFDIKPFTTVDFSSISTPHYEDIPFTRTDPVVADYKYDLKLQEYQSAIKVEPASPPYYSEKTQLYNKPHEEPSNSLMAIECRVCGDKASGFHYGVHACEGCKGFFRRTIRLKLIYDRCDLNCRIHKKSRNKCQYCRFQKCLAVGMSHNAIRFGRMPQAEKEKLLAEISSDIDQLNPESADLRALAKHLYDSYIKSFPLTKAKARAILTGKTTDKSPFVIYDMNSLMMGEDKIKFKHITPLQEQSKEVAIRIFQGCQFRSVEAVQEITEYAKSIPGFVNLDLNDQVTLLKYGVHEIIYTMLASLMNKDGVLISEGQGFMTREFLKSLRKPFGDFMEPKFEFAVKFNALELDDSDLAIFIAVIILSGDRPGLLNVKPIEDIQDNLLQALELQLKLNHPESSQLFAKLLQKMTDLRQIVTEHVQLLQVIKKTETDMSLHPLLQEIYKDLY
Sequence of Retinoic acid receptor RXR-alpha (Homo sapiens) (P19793 whole entry, looked up, the tested form may be a part): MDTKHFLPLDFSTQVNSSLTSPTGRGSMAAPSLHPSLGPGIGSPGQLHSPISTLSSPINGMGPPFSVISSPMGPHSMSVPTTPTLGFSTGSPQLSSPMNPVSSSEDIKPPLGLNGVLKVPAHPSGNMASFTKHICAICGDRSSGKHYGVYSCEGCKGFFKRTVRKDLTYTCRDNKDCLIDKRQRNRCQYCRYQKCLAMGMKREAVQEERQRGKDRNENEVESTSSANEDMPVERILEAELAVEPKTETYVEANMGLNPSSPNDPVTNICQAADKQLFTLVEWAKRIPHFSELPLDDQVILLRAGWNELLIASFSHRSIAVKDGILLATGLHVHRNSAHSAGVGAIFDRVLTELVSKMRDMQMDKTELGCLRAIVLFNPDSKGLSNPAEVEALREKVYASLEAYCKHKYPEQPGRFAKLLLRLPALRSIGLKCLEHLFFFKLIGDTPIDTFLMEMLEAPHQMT
Sequence of Estrogen receptor beta (Homo sapiens) (Q92731 whole entry, looked up, the tested form may be a part): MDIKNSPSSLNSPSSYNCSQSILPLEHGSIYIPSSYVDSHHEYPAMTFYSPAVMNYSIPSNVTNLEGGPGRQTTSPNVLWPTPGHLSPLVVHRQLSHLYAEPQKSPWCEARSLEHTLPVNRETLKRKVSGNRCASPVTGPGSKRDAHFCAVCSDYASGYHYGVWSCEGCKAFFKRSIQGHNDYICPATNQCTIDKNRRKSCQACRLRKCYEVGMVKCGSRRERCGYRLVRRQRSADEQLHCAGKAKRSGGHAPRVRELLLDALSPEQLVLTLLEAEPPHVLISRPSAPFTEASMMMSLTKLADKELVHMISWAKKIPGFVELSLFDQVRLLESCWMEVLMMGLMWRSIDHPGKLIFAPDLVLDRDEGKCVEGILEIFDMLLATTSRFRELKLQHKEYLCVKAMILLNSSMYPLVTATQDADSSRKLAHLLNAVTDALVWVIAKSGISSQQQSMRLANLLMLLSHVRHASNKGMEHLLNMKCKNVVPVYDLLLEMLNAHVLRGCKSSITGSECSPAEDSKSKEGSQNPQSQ

As to `CN(C)[C@@H]1C(=O)C(C(N)=O)=C(O)[C@@]2(O)C(=O)C3=C(O)c4c(O)cccc4[C@@](C)(O)[C@H]3[C@H](O)[C@@H]12`, the AC50 (usually the midpoint of the concentration-response curve, whichever way the signal moves) in assay [1] is 50 µM (active); in assay [2], 23.7 µM (active). In addition, the call in assay [1], in assay [2], in assay [3] and in [4] was inactive.
As to `CCOP(=S)(OCC)Oc1cc(C)nc(C(C)C)n1`, the molecule was called inactive in assay [3], in assay [4] and in assay [6]. Further, the AC50 in assay [5] was 50 µM (active); in assay [7] it was 6.6 µM (active); in [8], 36.6 µM (active).
Regarding `CCc1cccc(C)c1N(C(=O)CCl)C(C)COC` (configuration not stated), the outcome in assay [9], in [1], in [2], in [3], in [4] and in [6] was inactive. Moreover, the molecule was classed as inactive in [7].
In the case of `COc1cc(OC)nc(Sc2cccc(Cl)c2C(=O)O)n1`, the molecule was called inactive in [1], in assay [2], in assay [3] and in assay [4].
On to `S=C1NCCN1`, for which the call in [1], in assay [2], in [3] and in assay [4] was inactive.
Regarding `CCOC(=O)CC(SP(=O)(OC)OC)C(=O)OCC` (configuration not stated), the outcome in assay [9], in assay [10], in assay [11], in assay [1], in assay [2] and in [3] was inactive. Also, the result in assay [4] was inactive.
For the molecule `COP(=O)(NC(C)=O)SC` (configuration not stated), the outcome in assay [9], in assay [1], in [2], in [3], in [4] and in assay [5] was inactive. Moreover, the result in assay [7] and in assay [8] was inactive.
On to `Cc1ccn2nc(S(=O)(=O)Nc3c(F)cccc3F)nc2n1`, for which the molecule was called inactive in assay [9], in [10], in assay [11], in assay [1], in assay [2] and in assay [3]. In addition, in assay [4], the call was inactive.
In the case of `CN1COCN(Cc2cnc(Cl)s2)C1=N[N+](=O)[O-]`, the outcome in assay [11], in assay [1], in [2], in [3] and in [4] was inactive.
`COP(=O)(OC)C(O)C(Cl)(Cl)Cl` (configuration not stated): the result in assay [10], in assay [1], in [2], in assay [3] and in [4] was inactive. Moreover, the AC50 in [11] was 25.1 µM (active).
In the case of `COc1cccc(C(=O)NN(C(=O)c2cc(C)cc(C)c2)C(C)(C)C)c1C`, the molecule was classed as inactive in [9], in assay [1], in [2], in [3], in [4] and in assay [6]. Besides, the AC50 in [10] is 14.7 µM (active); in assay [11], 27 µM (active).
For `CCNc1nc(Cl)nc(NC(C)(C)C#N)n1`, the outcome in assay [9], in assay [1], in [2], in [3], in [4] and in assay [5] was inactive. Further, the outcome in [6], in assay [7] and in assay [8] was inactive.
For the molecule `CCOP(=O)(OCC)Oc1cc(C)nc(C(C)C)n1`, the molecule was called inactive in assay [9], in [10], in assay [11], in [2], in assay [3] and in assay [4].
On to `CCOP(=S)(Oc1cnc(C(C)(C)C)nc1)OC(C)C` (configuration not stated), for which the AC50 in [1] was 73.2 µM (active); in assay [2] it was 78.8 µM (active). Further, the call in [1], in assay [2], in [3] and in assay [4] was inactive.
As for `Nc1nc(N)nc(NC2CC2)n1`, the molecule was called inactive in [9], in assay [11], in assay [1], in [2], in [5] and in assay [6]. Also, the molecule was called inactive in assay [7] and in assay [8].
